Here are results for 45 compounds from article PMC4336329 (PLoS ONE, 2015).

Molecules are shown by their SMILES. Screen size: about 310,000 compounds; about 14,000 (4.5%) showed an effect of 50% or more. Effects have a minus sign here. For the sample, strong results were picked, then their nearest neighbours and some compounds at random.
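Further: peak tail current of the secondary pulse compared with the same well before compound.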

Chain of human ether-à-go-go-related gene (hERG) potassium channel (Q12809 whole entry, looked up): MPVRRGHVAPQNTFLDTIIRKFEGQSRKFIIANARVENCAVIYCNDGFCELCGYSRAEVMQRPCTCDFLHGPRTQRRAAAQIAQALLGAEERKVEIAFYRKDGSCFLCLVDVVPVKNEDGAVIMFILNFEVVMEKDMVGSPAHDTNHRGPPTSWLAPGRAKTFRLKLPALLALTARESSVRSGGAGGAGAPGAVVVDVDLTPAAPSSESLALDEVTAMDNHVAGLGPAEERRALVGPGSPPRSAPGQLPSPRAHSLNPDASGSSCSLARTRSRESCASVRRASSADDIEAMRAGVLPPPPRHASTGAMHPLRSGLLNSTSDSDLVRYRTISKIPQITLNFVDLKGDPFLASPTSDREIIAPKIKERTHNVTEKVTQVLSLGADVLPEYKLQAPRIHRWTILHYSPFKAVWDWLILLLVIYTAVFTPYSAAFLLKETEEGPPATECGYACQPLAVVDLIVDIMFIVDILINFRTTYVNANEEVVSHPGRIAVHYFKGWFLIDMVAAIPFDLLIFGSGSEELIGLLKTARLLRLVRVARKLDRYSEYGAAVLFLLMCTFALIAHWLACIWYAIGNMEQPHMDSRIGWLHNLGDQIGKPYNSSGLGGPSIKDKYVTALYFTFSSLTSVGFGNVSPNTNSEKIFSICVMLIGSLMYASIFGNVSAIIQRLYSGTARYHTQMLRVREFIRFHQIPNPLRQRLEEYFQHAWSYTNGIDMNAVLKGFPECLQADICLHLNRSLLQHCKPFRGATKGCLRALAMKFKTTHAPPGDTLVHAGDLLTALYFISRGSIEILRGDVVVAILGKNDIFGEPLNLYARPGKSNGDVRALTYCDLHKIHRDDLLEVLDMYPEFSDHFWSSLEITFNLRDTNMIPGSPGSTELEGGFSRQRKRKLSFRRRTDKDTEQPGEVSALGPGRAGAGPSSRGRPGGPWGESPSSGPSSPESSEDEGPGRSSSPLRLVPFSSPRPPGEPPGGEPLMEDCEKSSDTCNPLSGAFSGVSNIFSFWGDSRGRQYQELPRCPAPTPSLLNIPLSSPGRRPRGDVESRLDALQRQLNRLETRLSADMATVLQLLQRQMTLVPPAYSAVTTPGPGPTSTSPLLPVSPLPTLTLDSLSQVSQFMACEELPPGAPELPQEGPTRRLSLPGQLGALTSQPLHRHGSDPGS

The test addresses human ether-à-go-go-related gene (hERG) potassium channel (human, UniProt Q12809). Briefly: primary screen, population patch clamp on CHO cells stably expressing hERG; higher = less effect of the substance.
On to `CCOC(=O)CN1C(=O)/C(=C/c2ccc(Cl)cc2)Oc2ccccc21`, for which the “hERG current change (%, negative = inhibition) at 10uM” value is on record as 2.31%.
The result for `CCCn1c(N)c(N2CCCCC2)c(=O)n(CC(=O)Nc2ccccc2C)c1=O` reads 14.6%; that for `Cc1cc(C(=O)Nc2nc3c(s2)CCCC3)no1`, -16.8%; that for `Cc1ccc(CN2C3CCCC2CC(NC(=O)Nc2cccc(F)c2)C3)cc1` (stereo not drawn), -85.7%.
For `CCOc1ccccc1OCC(=O)Nc1ccccc1C(=O)NC1CC1` the value was 3.61%.
The result for `Cc1cc(C(=O)Nc2ccccc2N2CCOCC2)c(C)o1` reads -18.1%; that for `O=C(CSc1nnc(CNC(=O)c2cccs2)o1)NC1CCCCC1`, -24%; that for `CCCC(=O)N1CCCC(C(=O)c2cccc(OC(C)C)c2)C1` (stereo not drawn), 3.64%.
On to `O=C(NCC(c1ccco1)N1CCc2ccccc2C1)c1cccc(F)c1` (stereo not drawn), for which the “hERG current change (%, negative = inhibition) at 10uM” value was -63.5%.
On to `CCOc1ccccc1N(CC(=O)Nc1ccc(OC)cc1OC)S(=O)(=O)c1ccccc1`, for which the “hERG current change (%, negative = inhibition) at 10uM” value is 14.6%.
For `CCN1CCc2c(sc(NC(=O)Cc3ccccc3)c2C(N)=O)C1.Cl` the value was -20.3%; for `Cc1[nH]oc(=O)c1N=Nc1ccc2[nH]c(=O)[nH]c2c1`, 7.93%; for `COc1ccc(-n2nnnc2/C=C\Nc2ccc(C)cc2)cc1`, 16%.
The result for `Cc1ccccc1NC(=O)CN1CCC(NC(=O)Nc2ccccc2)CC1` reads -35.9%; that for `O=C(Nc1ccccc1C(=O)O)c1ccccc1`, 8.69%; that for `C=C1Cn2c(nnc2-c2ccc(Cl)cc2)S1`, -27.4%.
For `CCOC(=O)c1c(C)n(C)c2ccc(OCC(O)CN3CCCCCC3)cc12.Cl` (stereo not drawn) the value was -18.4%; for `COCC(C)n1c(SCc2ccc(C(=O)OC)o2)nc2ccccc2c1=O` (stereo not drawn), -8.61%; for `CCOC(=O)c1c(NCc2ccccc2)n[nH]c1C`, 5%.
Take `Clc1cncc(Cl)c1N/N=C/c1ccccc1`: the “hERG current change (%, negative = inhibition) at 10uM” value is -1.37%.
On to `CC1=CCC2C(=O)N(c3ccc(C)cc3)C(=O)C2C1` (stereo not drawn), for which the “hERG current change (%, negative = inhibition) at 10uM” value was -4.42%.
In the case of `Cn1c(SCC(=O)N2CCOCC2)nnc1-c1ccncc1`, the “hERG current change (%, negative = inhibition) at 10uM” value was found to be 16.3%.
For `COc1ccc(/C=N/NC(C)(C)C)c(OC)c1.Cl`, the “hERG current change (%, negative = inhibition) at 10uM” value was 12.3%.
For `CC(=O)NC(Cc1cc(C)ccc1C)C(=O)N1CCN(C(=O)c2ccccc2Br)CC1` (stereo not drawn), the “hERG current change (%, negative = inhibition) at 10uM” value is -0.358%.
For `COc1c(Cl)cc(Cl)cc1C(=O)Nc1ccc(CN2CCOCC2)cc1`, the “hERG current change (%, negative = inhibition) at 10uM” value is 8.37%.
For `COc1ccc(CNCC(=O)Nc2cc(C)nn2-c2nc(C)cc(C)n2)cc1OC`, the “hERG current change (%, negative = inhibition) at 10uM” value is -56.8%.
For `Cc1cccn2c(=O)c3cc(C#N)c(=NC(=O)c4cccs4)n(CC(C)C)c3nc12` the value was -11.5%.
Regarding `O=C(Cc1ccsc1)NNC(=O)c1ccc(F)cc1`, the “hERG current change (%, negative = inhibition) at 10uM” value turned out to be -18.8%.
In the case of `CC(C)[C@H](NC(N)=O)C(=O)NCCc1ccc(Cl)cc1Cl`, the “hERG current change (%, negative = inhibition) at 10uM” value was -27%.
The result for `CCOC(=O)c1ccc(N=C2C(=S)N(c3ccc(C(=O)OCC)cc3)C(=N)N2/N=C/c2ccccc2)cc1` reads -52.7%; that for `c1ccc(-c2nc(CSc3nnc(-c4cccs4)o3)cs2)cc1`, -9.61%.
Consider `CSc1nc2c(c(=O)[nH]1)C(c1ccccc1Cl)CC(=O)N2` (stereo not drawn), for which the “hERG current change (%, negative = inhibition) at 10uM” value was 12.8%.
The result for `COc1ccc(C(CNC(=O)c2ccc(C)c(S(=O)(=O)Nc3ccccc3OC)c2)N2CCCC2)cc1` (stereo not drawn) reads -66.2%; that for `Cn1c(NCc2cccs2)nc2ccccc21`, -11.1%; that for `COc1ccc(C(CC(=O)Nc2cc([N+](=O)[O-])ccc2OC)c2ccccc2)cc1` (stereo not drawn), 8.82%.
With `CC1CN(C(=O)c2ccc(NS(=O)(=O)c3ccc(F)cc3)cc2)CC(C)O1` (stereo not drawn), the “hERG current change (%, negative = inhibition) at 10uM” value is given as 3.67%.
The result for `CCc1ccccc1NC(=S)N(CCN1CCCCCC1)Cc1ccco1` reads -46.8%; that for `O=C(CN1CCCCCC1)N/N=C/c1cccc(Cl)c1`, -37.5%; that for `CC(=O)Nc1ccc(NC(=O)CSc2ccc(-c3ccco3)nn2)cc1`, -2.54%.
With `CCOc1ccc(CN(C)CC(=O)Nc2cc(C)c(C)cc2[N+](=O)[O-])cc1.CN(C)C=O`, the “hERG current change (%, negative = inhibition) at 10uM” value is on record as 9.36%.
For `O=C1CN(C(=O)CCN2CCOCC2)C(c2ccccc2)c2cc(Br)ccc2N1` (stereo not drawn) the value was -60.5%; for `C#CCOCCOCCOCCNc1nc(N2CCN(C(=O)[C@H]([C@@H](C)CC)n3cc(CCCC[NH3+])nn3)CC2)nc(N2CCN(C(=O)[C@H](CCCC[NH3+])n3cc(CC(C)O)nn3)CC2)n1.[Cl-]` (stereo partly drawn), 14.3%; for `COc1ccc(C(c2nnnn2C(C)(C)C)N2CCN(C(=O)c3ccco3)CC2)cc1` (stereo not drawn), -37.4%.
Regarding `Cc1cccc(N/N=C/c2ccc(C)s2)c1`, the “hERG current change (%, negative = inhibition) at 10uM” value was 19.7%.
The result for `COc1cccc(OCCCN2CCCCCC2)c1.O=C(O)C(=O)O` reads -37.8%.
